{"source": "PubChem BioAssay (NCATS)", "note": "Where “and” joins values, the source holds several entries; their conditions need not be identical. Identical values can stand only once.", "data": [{"assay": "qHTS profiling of the MIPE4 collection as inhibitors of Plasmodium falciparum (3D7) proliferation (AID 743344);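 note: scaled between DMSO vehicle wells and 0.29 µM artemisinin as full inhibition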", "conditions": "P. falciparum 3D7 in erythrocytes, SYBR Green DNA fluorescence, 72 h; at 9.64 µM (top of the series)", "excerpt": "(§1) Plasmodium falciparum is a virulent malarial parasite that kills 1-2 million people worldwide each year. Transmitted by mosquitoes, the sporozoite form of the parasite enters the blood stream to infect hepatocytes, where they become merozoites that infect red blood cells (erythrocytes). Within erythrocytes, merozoites begin a […] cycle of growth and division, after which the parasite is released to infect new red blood cells. Gametocytes, which form within erythrocytes as well, circulate in the bloodstream and are ingested by the mosquito, thereby completing the life cycle. To profile malarial isolates for differential chemical responses and to identify inhibitors of malarial growth, an assay that measures P. falciparum growth and replication within erythrocytes was employed. This assay uses a DNA binding fluorescent dye (SYBR Green) to detect parasite DNA following cell lysis. Because mature erythrocytes lack DNA, only Plasmodium-derived DNA is detected.\n(§2) The SYBR Green viability assay was adapted from a method described previously (Plouffe et al., 2008). For screening 3 ul culture medium was dispensed into 1536 well black clear bottom plates (Aurora Biotechnologies) using a Multidrop Combi (Thermo Fisher Scientific Inc.), 23 nL compounds in DMSO were added by a pin tool (Kalypsys), and 5 ul of erythrocytes infected with P. falciparum (0.3% parasitemia, 2.5% hematocrit final concentration) were added. The plates were incubated at 37 C in a humidified incubator in 5% CO2 for 72 h, and 2 ul lysis buffer (20 mM Tris HCl, 10 mM EDTA, 0.16% saponin, 1.6% triton X, 10X SYBR Green I supplied as 10,000X […] by Invitrogen) was added to each well. The plates were mixed for 25 sec with gentle shaking and incubated overnight at room temperature in the dark. The following morning, fluorescence intensity at 485(14) nm excitation and 535(25) nm emission wavelengths was measured on an EnVision (Perkin Elmer) plate reader. Plate reads were normalized relative to the control inhibitor (0.29 uM artemisinin) and vehicle (DMSO) wells present on each plate and then corrected by an algorithm using vehicle-only control plates at the beginning and end of the compound plate stack.", "units": {"parasite growth, % of DMSO control": "%"}, "values": [{"smiles": "C[C@H]1C[C@@H]2[C@@H]([C@@H](O)C[C@@]3(C)[C@H]2CC[C@]3(O)C(=O)CO)[C@@]2(C)C=CC(=O)C=C12", "parasite growth, % of DMSO control": 78.1}]}, {"assay": "qHTS profiling of the MIPE4 collection as inhibitors of Plasmodium falciparum (3D7) proliferation (AID 743344)", "conditions": "P. falciparum 3D7 in erythrocytes, SYBR Green DNA fluorescence, 72 h; at 28.5 µM", "excerpt": "as §1, §2", "units": {"parasite growth, % of DMSO control": "%"}, "values": [{"smiles": "C[C@H]1C[C@@H]2[C@@H]([C@@H](O)C[C@@]3(C)[C@H]2CC[C@]3(O)C(=O)CO)[C@@]2(C)C=CC(=O)C=C12", "parasite growth, % of DMSO control": 59.3}]}, {"assay": "qHTS profiling of the MIPE4 collection as inhibitors of Plasmodium falciparum (3D7) proliferation (AID 743344)", "conditions": "P. falciparum 3D7 in erythrocytes, SYBR Green DNA fluorescence, 72 h; at 28.5 µM unless noted", "excerpt": "as §1, §2", "values": [{"smiles": "C1Cc2[nH]nc(-c3nn[nH]n3)c2C1", "parasite growth, % of DMSO control": "96.6%"}, {"smiles": "Cc1cc(Nc2cc(N3CCN(C)CC3)nc(Sc3ccc(NC(=O)C4CC4)cc3)n2)n[nH]1", "parasite growth, % of DMSO control": "11.5%"}, {"smiles": "O=c1c2ccccc2nc2n1CCc1c-2[nH]c2ccccc12", "parasite growth, % of DMSO control": "85.9%"}, {"smiles": "Cc1cc(CN2CCN(c3c(Br)cnc4nc(-c5ccc(N6CCN(C)CC6)cc5)[nH]c34)CC2)no1", "parasite growth, % of DMSO control": "15.7%"}, {"smiles": "Cn1cc(-c2[nH]c3cc(NC(=O)[C@H](N)C4CCCCC4)cc4c3c2C=NNC4=O)cn1", "parasite growth, % of DMSO control": "3.34%"}, {"smiles": "NC(=O)c1cccc2cn(-c3ccc([C@@H]4CCCNC4)cc3)nc12", "parasite growth, % of DMSO control": "12.4%"}, {"smiles": "O=C(c1ccc(Nc2nccc(-c3cc4ccccc4s3)n2)cc1)N1CCC(N2CCCC2)CC1", "parasite growth, % of DMSO control": "4.58%"}, {"smiles": "O=C(Cc1ccc(-c2ccc(OCCN3CCOCC3)cc2)cn1)NCc1ccccc1", "parasite growth, % of DMSO control": "20.6%"}, {"smiles": "O=C(O)Cn1nnc(-c2cc(N3CCC(Oc4cc(F)ccc4Br)CC3)no2)n1", "parasite growth, % of DMSO control": "86%"}, {"smiles": "CCN1CCN(CC(=O)Nc2ccc(-c3cccc4c(=O)cc(N5CCOCC5)oc34)c3sc4ccccc4c23)CC1", "parasite growth, % of DMSO control": "5.76%"}, {"smiles": "COc1c(N2C[C@@H]3CCCN[C@H]3C2)c(F)cc2c(=O)c(C(=O)O)cn(C3CC3)c12", "parasite growth, % of DMSO control": "53.9% and 70.8%"}, {"smiles": "CC(C)CC(=O)Nc1n[nH]c2c1CN(C(=O)C1CCN(C)CC1)C2(C)C", "parasite growth, % of DMSO control": "5.43%"}, {"smiles": "Cc1c(Cn2c(C)nc3c(C(=O)O)cc(N4CCOCC4)cc32)cccc1C(F)(F)F", "parasite growth, % of DMSO control": "72.5%"}, {"smiles": "Cc1cc(Nc2cc(CN3CCOCC3)c3nc(C)c(Cc4ccc(Cl)cc4F)n3n2)n[nH]1", "parasite growth, % of DMSO control": "6.44%"}, {"smiles": "O=C(Nc1nc2cccc(-c3ccc(CN4CCS(=O)(=O)CC4)cc3)n2n1)C1CC1", "parasite growth, % of DMSO control": "64.7%"}, {"smiles": "COc1cc(=C2C=c3ccccc3=N2)[nH]c1=Cc1[nH]c(C)cc1C", "parasite growth, % of DMSO control": "4.63%"}, {"smiles": "O=c1[nH]nc(Sc2ncc([N+](=O)[O-])s2)n1-c1ccc2c(c1)OCCO2", "parasite growth, % of DMSO control": "59.7%"}, {"smiles": "CC1(C)OC2=C(C(=O)c3ccccc3C2=O)[C@H](NCc2ccccc2)[C@H]1O", "parasite growth, % of DMSO control": "6.23%"}, {"smiles": "O=C(O)CCCc1c[nH]c2ccccc12", "parasite growth, % of DMSO control": "102%"}, {"smiles": "Nc1ccc(C(=O)c2cc3c(ccc4ccccc43)[nH]2)cc1", "parasite growth, % of DMSO control": "292%"}, {"smiles": "CCOc1cc2ncc(C#N)c(Nc3ccc(F)c(Cl)c3)c2cc1NC(=O)C=CCN(C)C", "parasite growth, % of DMSO control": "8.27%"}, {"smiles": "CCN1CCN(Cc2ccc(-c3cc4c(N[C@H](C)c5ccccc5)ncnc4[nH]3)cc2)CC1", "parasite growth, % of DMSO control": "5.16%"}, {"smiles": "Nc1cc(C(F)(F)F)c(-c2cc(N3CCOCC3)nc(N3CCOCC3)n2)cn1", "parasite growth, % of DMSO control": "19.5%"}, {"smiles": "COc1cc(Nc2ncc(F)c(Nc3ccc4c(n3)N(COP(=O)(O)O)C(=O)C(C)(C)O4)n2)cc(OC)c1OC", "parasite growth, % of DMSO control": "19.5%"}, {"smiles": "COC(=O)C1=C(C)NC(C)=C(C(=O)OCCN2CCN(C(c3ccccc3)c3ccccc3)CC2)C1c1cccc([N+](=O)[O-])c1", "note": "(stereo not given)", "parasite growth, % of DMSO control": "19.8%"}, {"smiles": "CC(C)(C)OC(=O)Nc1ccc(-c2cc(C(=O)NCCCCCCC(=O)NO)no2)cc1", "parasite growth, % of DMSO control": "4.81%"}, {"smiles": "CCC1=C[C@@H]2CN(C1)Cc1c([nH]c3ccccc13)[C@@](C(=O)OC)(c1cc3c(cc1OC)N(C)[C@@H]1[C@@](O)(C(=O)OC)[C@H](OC(C)=O)[C@]4(CC)C=CCN5CC[C@]31[C@@H]54)C2", "parasite growth, % of DMSO control": "5.09%"}, {"smiles": "COc1cc(OC2CCN(C)CC2)ccc1Nc1ncc2c(n1)n(C1CCCC1)c(=O)n2C", "parasite growth, % of DMSO control": "9.89%"}, {"smiles": "c1cc(-c2cnn3cc(-c4ccc(OCCN5CCCCC5)cc4)cnc23)ccn1", "parasite growth, % of DMSO control": "4.66%"}, {"smiles": "CC(C)(O)CCc1ccc(OCc2cc(-c3cccc(OC(F)F)c3)c3ncccc3c2)cc1", "parasite growth, % of DMSO control": "111%"}, {"smiles": "Cc1ccc(NC(=O)C2(c3ccc4c(c3)OC(F)(F)O4)CC2)nc1-c1cccc(C(=O)O)c1", "parasite growth, % of DMSO control": "7.25%"}, {"smiles": "CN1CCN(Cc2ccc(NC(=O)Nc3ccc(Oc4cc(NC(=O)C5CC5)ncn4)cc3)cc2C(F)(F)F)CC1", "parasite growth, % of DMSO control": "6%"}, {"smiles": "O=C(NCCCNc1nc(Nc2cccc(NC(=O)N3CCCC3)c2)ncc1I)c1cccs1", "parasite growth, % of DMSO control": "6.21%"}, {"smiles": "COC(=O)Nc1nc2ccc(C(=O)c3ccc(F)cc3)cc2[nH]1", "parasite growth, % of DMSO control": "66.2%"}, {"smiles": "CCC(=C(c1ccccc1)c1ccc(OCCN(C)C)cc1)c1ccccc1", "parasite growth, % of DMSO control": "53.1%"}, {"smiles": "CC=C1NC(=O)[C@H]2CSSCCC=C[C@H](CC(=O)N[C@H](C(C)C)C(=O)N2)OC(=O)[C@H](C(C)C)NC1=O", "parasite growth, % of DMSO control": "5.8%"}, {"smiles": "COc1cc2nccc(Oc3ccc(NC(=O)C4(C(=O)Nc5ccc(F)cc5)CC4)cc3)c2cc1OC", "parasite growth, % of DMSO control": "3.93%"}, {"smiles": "COc1cc2c(Oc3ccc(NC(=O)C4(C(=O)Nc5ccc(F)cc5)CC4)cc3F)ccnc2cc1OCCCN1CCOCC1", "parasite growth, % of DMSO control": "7.43%"}]}]}
